# Screening results (PubChem BioAssay)
# The list is not random: actives were taken first. Their share in the collection is about 21%.
# DT40 TDP1 CPT = DT40-hTDP1 cell growth loss with CPT | chicken DT40 Tdp1-/-;hTDP1 cells + 20 nM CPT, ATP luminescence, 48 h | Potency, µM (doses to about 46.2 µM), inactives show at the top dose activity change, negative = growth inhibition, hits mostly inhibitors | 420,000 tested, 12% active | AID 686979; note: potency is the fitted concentration of half-maximal effect; nearly all actives have a fitted effect of over 55% in size
#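 Chicken DT40 Tdp1-/- cells complemented with human TDP1, 400 cells/well, exposed to compounds plus 20 nM camptothecin for at least 48 h at 37 C; viability read as ATP content by CellTiter-Glo luminescence.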
# VP16 counter = Gal4-VP16 reporter inhibition counter-screen. Potency, µM (top dose mostly 53.6 µM), for inactives: at the top dose activity, negative = inhibition, hits mostly inhibitors. AID 2546. Drosophila S2 Gal4-VP16 UAS-luciferase, luminescence, 20 h. 310,000 tested, 3.5% active;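 note: Gal4-VP16 expression switched on by copper sulfate through the metallothionein promoter; potency is the fitted concentration of half-maximal effect; nearly all actives have a fitted effect of over 50% in size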
# IL1B secr inh = inhibitors of inflammasome signaling (IL-1 beta secretion). 360,000 tested, 4.7% active. AID 743279. THP-1 LPS/ATP IL-1B secretion, AlphaLISA, 16 h; stronger effect = lower value. activity change, % at 57.5 µM; in the data active = activity change below about -50%; inconclusive = mostly about -30% to -49%
#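 THP-1 cells pretreated 1 hr with compounds (up to 57.5 uM final), then stimulated with LPS (250 ng/mL final) plus ATP (1.25 mM final); secreted IL-1B measured by AlphaLISA after 16 hr, decreased signal indicating inhibition.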
# RORgamma inh = inhibitors of mouse ROR gamma transcriptional activity; P51450; Drosophila S2 Gal4-RORgamma UAS-luciferase reporter, 20 h; Potency, µM (doses to about 53.6 µM), without a hit: at the highest dose activity change, negative = inhibition, actives largely listed as inhibitors; 310,000 tested, 5.4% active; AID 2551; note: potency is the fitted concentration of half-maximal effect; nearly all actives have a fitted effect of over 60% in size
# Target sequence (P51450 whole entry, looked up, the tested form may be a part): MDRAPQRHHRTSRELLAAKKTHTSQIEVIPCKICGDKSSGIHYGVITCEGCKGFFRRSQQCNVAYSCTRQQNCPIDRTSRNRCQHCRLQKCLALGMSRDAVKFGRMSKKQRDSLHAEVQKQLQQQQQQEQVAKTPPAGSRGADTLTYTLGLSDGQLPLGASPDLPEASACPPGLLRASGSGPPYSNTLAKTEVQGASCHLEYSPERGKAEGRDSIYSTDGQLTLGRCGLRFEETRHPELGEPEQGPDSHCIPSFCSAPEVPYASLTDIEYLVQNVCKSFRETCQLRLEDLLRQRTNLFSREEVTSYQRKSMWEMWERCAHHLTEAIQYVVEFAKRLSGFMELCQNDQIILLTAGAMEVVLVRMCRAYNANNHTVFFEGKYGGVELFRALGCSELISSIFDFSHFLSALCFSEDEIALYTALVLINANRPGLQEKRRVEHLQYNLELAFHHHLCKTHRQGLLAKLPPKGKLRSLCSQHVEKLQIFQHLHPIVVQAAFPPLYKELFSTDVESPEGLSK
#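 ROR gamma transcriptional activity was tracked as Gal4-UAS luciferase output in stably transfected Drosophila Schneider cells, with compound added 1 hr before 700 uM copper sulfate induction and a 20 hr ambient-temperature incubation.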
# ELG1 repair inh = blocks ELG1-dependent DNA repair in HEK293T cells. Potency, µM (series often up to 46.1 µM), for inactives: at the top dose activity change, negative = inhibition, hits mostly inhibitors. HEK293T ELG1-luciferase reporter, luminescence, 16 h; DNA damage induced by 5-fluorouridine. AID 504467. 330,000 tested, 2.3% active; note: potency is the fitted concentration of half-maximal effect; nearly all actives have a fitted effect of over 55% in size
#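 DMSO vehicle served as the neutral condition. Each well held 2,000 cells given 5-fluorouridine plus compound; after 16 hr at 37 °C/5% CO2, ONE-Glo was added and luciferase measured 30 min later.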
# DT40 TDP1 no CPT = qHTS for Inhibitors of human tyrosyl-DNA phosphodiesterase 1 (TDP1): qHTS in cells in absence of CPT; DT40 Tdp1-/- hTDP1 cells, no CPT, ATP luminescence, 48 h; 420,000 tested, 15% active; Potency, µM (titrated, usually from 46.2 µM), for the others: top-dose activity change, negative = growth inhibition, hits mostly inhibitors; AID 686978, 2013; note: potency is the fitted concentration of half-maximal effect; nearly all actives have a fitted effect of over 55% in size
#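 Cells were dispensed at 400 per well, compounds added by pin tool, plates incubated ≥48 hr at 37 °C, then CellTiter-Glo added for 30 min at room temperature before luminescence reading. Line: DT40 Tdp1-/- complemented with hTDP1; camptothecin omitted.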
# Starred values were filed as active, the others as inactive; ? = inconclusive; . = no result shown; [ ] = another dose, or the depositor's remark. Unless noted, calls come from the whole dose curve; as a rule, active = well fitted curve in the direction sought with a large enough effect; inconclusive = small, poorly fitted or top-dose-only effect, or another doubt; inactive = no such curve, though single readings can be large; an effect the other way counts as inactive or inconclusive. % is set by controls: 0 for no effect and ±100 for the full control effect.
SMILES,DT40 TDP1 CPT,VP16 counter,IL1B secr inh,RORgamma inh,ELG1 repair inh,DT40 TDP1 no CPT
OCCN1CCN(C(=S)c2ccc(Cl)c(Cl)c2)CC1,18.4µM*,.,-11.5,6.3%[0.365 µM],8.7%,18.4µM*
Cc1cccc(-n2nnnc2SCC(=O)N(CC(C)C)c2c(N)n(CC(C)C)c(=O)[nH]c2=O)c1,10.5%,5.2%,-1.7,-11.2%,3.3%,-10.8%
Cc1nnc(NC(=O)CSc2nnc(-c3ccco3)o2)s1,-2.3%,5.01µM*,2.6,1.58µM*,-1.3%,16.6%
COc1ccc(NC(=O)CN(C)C(=O)c2ccc(C)c(S(=O)(=O)N3CCCCC3)c2)cc1,-12.6%,.,1.6,.,.,?
CC(C)c1ccc2oc(-c3ccc(Cl)c(NC(=O)Cc4ccccc4)c3)nc2c1,-26.0%,.,.,.,.,-1.3%
O=C(NCCOc1ccccc1Cl)C(=O)c1c[nH]c2ccccc12,?,3.4%,-19.6,37.3%,4.6%,?
O=C(COC(=O)/C=C/c1cccs1)NC(c1ccccc1)c1ccccc1,?,-18.5%,10.5,-37.8%,?,?
Cn1cccc1CNC(=S)Nc1cc(F)cc(F)c1,17.5%,-13.3%,14.7,3.0%,0.0%,-1.4%
CCCCN1C(=O)Nc2ccccc2S1(=O)=O,-17.4%,-22.5%,0.0,3.6%,-15.4%,-11.0%
Cc1noc(C)c1C(=O)N1CCC1(C)C(=O)NS(=O)(=O)c1ccccc1Cl (configuration not stated),-9.2%,.,16.8,.,.,3.7%
NS(=O)(=O)c1cccc(NC(=O)COC(=O)CCC2CCCC2)c1,16.5%,.,-3.2,.,11.8%,3.4%
CC(C)CSc1n[nH]c(=S)s1,-18.9%,-9.9%,20.5,10µM*,-17.6%,-25.8%
CNC(=S)N/N=C/c1cn(Cc2ccc(F)cc2)c2ccccc12,16.4µM*,1.12µM*,-19.9,0.891µM*,-0.2%,10.3µM*
COc1ccccc1NC(=O)c1c(Nc2ccccc2C)sc(C(=O)Nc2cccc(Cl)c2)c1N,20.6µM*,?,?,19.8%,0.9%,?
O=C(CSc1nnc(-c2ccc(F)cc2)o1)N1CCCc2ccccc21,?,.,.,.,.,18.4µM*
CC(C)(C)c1ccc(-c2n[nH]c(=S)n2/N=C/c2ccncc2)cc1,-25.3%,14.1µM*,15.0,?,-0.5%,?
O=C(c1cccc(S(=O)(=O)N2CCOCC2)c1)N1CCN(c2ccccc2)CC1,8.9%,.,5.1,.,-0.3%,12.6%
O=C(NCCOc1ccc(Cl)cc1)c1cccc(S(=O)(=O)N2CCCC2)c1,?,.,-1.1,.,8.91µM*,?
Oc1ccc(/C=N/n2c(COc3ccccc3)n[nH]c2=S)c(O)c1,-17.7%,-1.6%,8.6,-33.3%,10.9%,12.5%
O=C(Nc1ccccc1)O/N=C(\c1ccccc1)c1ccccn1,-12.7%,-6.6%,0.0,11.2µM*,?,-6.3%
Cc1ccc2nc(C3CCCN3Cc3nc(CCC(C)C)no3)[nH]c2c1 (configuration not stated),?,20µM*,4.0,7.08µM*,?,?
O=C(Nc1ccc(C(=O)N2CCCC2)cc1)c1ccccc1,?,.,-8.0,.,.,?
O=C(COC(=O)c1cc[n+]([O-])cc1)Nc1ccc(Cl)cc1Cl,-12.4%,.,10.8,.,1.4%,-9.9%
Cc1ccc(-n2nc(C)c3c(C)c(CCC(=O)O)c(C)nc32)cc1C,-9.5%,-6.5%,103.8,-7.7%,0.2%,10.2%
COc1ccc(OC)c(NC(=O)CCn2cccn2)c1,0.2%,.,.,.,.,-17.9%
SMILES,DT40 TDP1 CPT,VP16 counter,IL1B secr inh,RORgamma inh,ELG1 repair inh,DT40 TDP1 no CPT
Cc1nnc(N2CCC(C(=O)NC3CCC(C)CC3)CC2)c2nn(-c3ccc(Cl)cc3)c(C)c12 (configuration not stated),-19.1%,-12.5%,-2.5,8.3%,11.5%,-9.4%
Cc1cc2oc3c(c(=O)c2cc1C)C(c1ccc(C(C)C)cc1)N(CCCN1CCOCC1)C3=O (configuration not stated),20.6µM*,?,-3.8,12.6%,?,?
CC(C)(C)OC(=O)C[C@@H]1C/C=C\C[C@H](CC(=O)N(CCO)Cc2ccccc2)C(=O)NC[C@@H](c2ccccc2)OC1=O,?,.,-22.8,.,-16.9%,23.1µM*
Cc1cc2nc(C)n(CCCN)c2cc1C,23.1µM*,3.6%,26.7,-1.4%,11.1%,18.4µM*
Cc1cc(NC(=O)Cn2nnc3sc4c(c3c2=O)CCC(C(C)(C)C)C4)no1 (configuration not stated),11.2µM*,-3.1%,-27.0,-16.7%,-4.2%,?
CCN(CC)c1cccc(OCC(=O)N2c3ccccc3CC2C)c1 (configuration not stated),?,.,-1.1,.,-15.3%,18.4µM*
Cc1cc(C)cc(/C=C/C2OCC(O)C2Oc2ccc(C3CCCC3)cc2)c1 (configuration not stated),.,-3.0%[10 µM],.,1.3%[10 µM],.,.
COc1ccc(C)cc1-n1c(SCC(=O)Nc2cc(C)on2)nc2sc(C)c(C)c2c1=O,11.6µM*,-6.1%,-9.9,21.2%,-11.3%,8.2µM*
CCOC(=O)CCN(C(=S)Nc1ccccc1)C1CCCCC1,10.7%,.,0.3,.,.,-16.0%
N#CCCn1cc(C(=O)CN2C(=O)NC3(CCc4ccccc43)C2=O)c2ccccc21 (configuration not stated),?,.,28.4,.,.,?
CCCCOc1ccc(C(=O)Nc2ccc3c(c2)CCCN3C(=O)c2cccs2)cc1,5.8µM*,.,.,.,.,5.17µM*
CCNC(=S)Nc1cccc(F)c1C,-1.0%,-23.8%,5.0,12.6µM*,-10.2%,-10.4%
CN1CCN(C(=O)c2cc3sc4ccccc4c3s2)CC1,-27.7%,-6.9%,-2.9,15.6%,?,?
C=CCn1c(SCc2c(C(=O)OC)sc(N)c2C(=O)OC)nnc1-c1ccc(Br)cc1,?,-9.7%,-9.8,-28.6%,?,18.4µM*
